# Source: PubChem BioAssay
# Pf growth 48h = inhibits P. falciparum growth in the first generation, 48 h; P. falciparum luciferase growth in erythrocytes, 48 h; Potency, µM (doses to about 28.7 µM), without a hit: at the top dose activity change, negative = inhibition, most hits filed as inhibitors; actives 5.9% (n = 310,000); note: % is set by controls: 0 for no effect and ±100 for the full control effect
#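 In quantitative HTS format, infected erythrocytes bearing luciferase-reporter parasites were treated for a single generation at 37 C. Luminescence after adding detection reagent served as the growth measure.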
# Sm TGR inh = S. mansoni TGR enzyme inhibition; Q962Y6; purified TGR, DTNB reduction, TNB absorbance 405 nm; Potency, µM (series often up to 114 µM), without a hit: top-dose activity change, negative = inhibition, most hits filed as inhibitors; actives 3% (n = 360,000); AID 485364; note: % is set by controls: 0 for no effect and ±100 for the full control effect; nearly all actives have a fitted effect of over 60% in size
#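 First, TGR (20 nM dispensed) and NADPH were mixed with compound. Second, a 15 min room-temperature incubation followed. Third, further NADPH and then DTNB were added to start the reaction. Finally, TNB absorbance was monitored kinetically.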
# Pf growth 96h = P. falciparum growth inhibition at 96 hours; P. falciparum luciferase reporter growth, 96 h; Potency, µM (highest dose often 28.7 µM), for inactives: at the highest dose activity change, negative = inhibition, usual class: inhibitors; actives 6.9% (n = 320,000); AID 504834; note: % is set by controls: 0 for no effect and ±100 for the full control effect
#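 Plates of compound plus infected erythrocytes (2% hematocrit, 0.05% parasitemia final) incubate 96 hours, 37 C, 5% CO2. Detection reagent added; reduced luminescence from the parasites' luciferase reporter flags inhibition.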
# SARS PLpro yeast = SARS-CoV PLP inhibition in yeast. S. cerevisiae expressing SARS-CoV PLpro, growth rescue. AID 485353. actives 0.19% (n = 330,000). Potency, µM (highest dose often 32.9 µM), for inactives: at the highest dose activity, positive = growth rescue, hits mostly activators; calls by dose curve; note: 0% is about no effect; nearly all actives have a fitted effect of over 55% in size
# Numbers without * were called inactive; u = inconclusive; x = no result shown. Sampled rows, rich in hits. Any-hit rate of the full collection: about 12%. Unless noted, calls come from the whole dose curve; as a rule, active = well fitted curve in the direction sought with a large enough effect; inconclusive = small, poorly fitted or top-dose-only effect, or another doubt; inactive = no such curve, though single readings can be large; an effect the other way counts as inactive or inconclusive. Potency is the fitted concentration of half-maximal effect.
SMILES,Pf growth 48h,Sm TGR inh,Pf growth 96h,SARS PLpro yeast
CCOC(=O)c1c(O)c2ccccc2oc1=O,5%,16%,11%,-1%
FC(F)(F)c1ccc(CN2C[C@@H]3C(c4ccc(C(F)(F)F)cc4)C4(c5cccnc5)CC3(C4)[C@H]2c2ccccc2)cc1 (stereo partly drawn),2.1µM*,-30%,2.1µM*,1%
CCc1ccc(NC(=O)CSc2nc(=O)n(Cc3cccnc3)c3c2CCC3)cc1,x,0%,x,x
COc1cc(OC)cc(C(=O)Nc2ccc(NC(=O)c3ccco3)c(C)c2)c1,62%,40µM*,6%,-43%
O=C(c1ccc2c(c1)N(Cc1ccc(F)cc1)C(=O)c1ccccc1S2(=O)=O)N1CCC(Cc2ccccc2)CC1,x,10%,x,x
c1ccc2c(Nc3ccc(N4CCOCC4)cc3)nc(N3CCOCC3)nc2c1,u,-3%,-24%,3%
CCOc1ccc(N2C(=O)CC(NCCc3ccncc3)C2=O)cc1 (stereo not drawn),2%,-27%,x,-12%
CCC(=O)c1ccc2c(c1)N(CCCN1CCN(CCO)CC1)c1ccccc1S2,2.7µM*,x,4.8µM*,x
COCCn1c(SCC(=O)N2CCCCC2)nc2c(c1=O)SC(C)C2 (stereo not drawn),u,2%,u,-3%
O=C(NCCC1=CCCCC1)c1ccc2c(c1)N(Cc1cccc(Cl)c1)C(=O)c1ccccc1S2=O (stereo not drawn),x,9%,x,x
O=C1C=C(c2ccccc2Oc2ccccc2)C[C@@H](c2ccc3c(c2)OCO3)C1,3.7µM*,-3%,u,3%
O=C(CCNc1ccc(Cl)cc1)c1cccs1,43%,16µM*,u,3%
Cc1ccc(Cn2c(CN3CCC(C(=O)NCCc4ccccc4)CC3)cc3ccccc32)cc1,x,0%,x,x
COc1cccc(=O)c2c(C)n(CC(=O)c3ccccc3)c(C)c12,u,u,293%,1%
Cc1sc(NC(=O)c2ccco2)c(C(c2ccccc2)N2CCC(C)CC2)c1C (stereo not drawn),5.2µM*,-18%,u,3%
CC1(C)C(=O)Nc2ccccc2N1C(=O)COc1cc(Cl)ccc1Cl,12µM*,-17%,u,-2%
CCc1cccc(NC(=O)Cn2c(=O)n(-c3ccccc3C)c(=O)c3c2c2cc(C)ccc2n3C)c1,x,-1%,x,x
Fc1ccc(-n2nnc(-c3cccnc3)n2)cc1,113%,-23%,98%,-1%
OCC1(CCc2ccccc2)CCN(Cc2ccc(OC(F)F)cc2)CC1,-28%,-6%,13µM*,-2%
COc1cc2c(cc1OC)-c1cc3ccc(OC)c(OC)c3c[n+]1CC2,0.19µM*,-10%,0.17µM*,x
CCN(C[C@H]1N[C@@](Cc2ccccc2)(C(=O)OC)[C@H]2C(=O)N(C)C(=O)[C@@H]12)C(=O)Nc1ccccc1,x,x,x,9%
C[C@H](CO)N1C[C@H](C)[C@@H](CN(C)Cc2ccccc2)Oc2c(NC(=O)C3CC3)cccc2C1=O,x,x,x,9%
O=C(N/N=C/c1cn(-c2ccccc2)nc1-c1cc2ccccc2o1)c1ccncc1,-33%,-2%,-45%,-23%
COc1cc(C(=O)N/N=C/c2cn(Cc3cccc(F)c3)c3ccccc23)ccc1O,-28%,2%,1.7µM*,7%
Cc1ccc(COc2coc(CN3CCN(C(=O)c4ccco4)CC3)cc2=O)cc1,12µM*,-4%,u,1%
SMILES,Pf growth 48h,Sm TGR inh,Pf growth 96h,SARS PLpro yeast
Cc1ccc(S(=O)(=O)NCC(c2ccccc2)N2CCN(CCC#N)CC2)cc1 (stereo not drawn),u,-5%,x,24%
CCOC(=O)Cc1c(Cl)c2ccccc2[nH]c1=O,-2%,x,4%,4%
O=[N+]([O-])c1ccc(C[n+]2ccc(Cc3ccccc3)cc2)cc1,3.7µM*,-2%,35%,-1%
CCOc1ccc(NC(=NCc2ccc3c(c2)OCO3)SC2CC(=O)N(c3ccc(C(=O)O)cc3)C2=O)cc1 (stereo not drawn),u,3%,9.3µM*,-4%
NNC(=O)c1cc(-c2ccccc2)sc1N,9.3µM*,4%,u,-3%
COc1ccc(NC(=O)CSc2nc(-c3ccc(OC)cc3)[nH]c2-c2ccc(OC)cc2)cc1,x,-7%,x,x
C/C=C/C(=O)OCC(=O)Nc1nc2ccc(C)cc2s1,x,-10%,10µM*,12%
CCCn1c(=N)n(CC(O)c2ccco2)c2ccccc21 (stereo not drawn),9%,u,-10%,0%
COCCN(C(=O)CCc1nnc(Cc2c[nH]c3ccccc23)o1)C(C)C,2%,20µM*,u,4%
Cc1ccc(NC(=O)C2CCCO2)cc1[N+](=O)[O-] (stereo not drawn),45%,2%,2.6µM*,15%
O=C(Nc1cccc(S(=O)(=O)NC2=NCCC2)c1)c1ccc(=O)[nH]c1,1%,5.6µM*,-18%,-9%
Cc1cc(=O)c2cc(C(=O)c3ccccc3)ccc2[nH]1,13µM*,9%,u,-1%
Cc1nn(Cc2ccc(C(=O)Nc3ccc(C(=O)OC(C)C)cc3)o2)c(C)c1Cl,15µM*,u,20%,-5%
C(=N\Nc1nc(N2CCCCC2)nc(N2CCCCC2)n1)/c1c[nH]c2ccccc12,u,x,6.6µM*,-4%
Cc1ccccc1-n1ncc2c1CC(C)(C)CC2NC(=O)c1snnc1C (stereo not drawn),u,-19%,5.9µM*,-13%
O=C(COc1ccc(F)cc1)Nc1nnc(SCc2cc(=O)n3ccccc3n2)s1,x,0%,x,x
Cc1ccc(F)cc1NC(=O)C1C2CCC(O2)C1C(=O)O (stereo not drawn),u,8%,1%,1%
CC(C)Nc1ccc(Nc2ccccc2)cc1,4.1µM*,8.9µM*,2.6µM*,0%
CCNC(=O)C1CC(=O)N(Cc2ccc(F)cc2)C(=Nc2ccc(OC)cc2)S1 (stereo not drawn),7.4µM*,-8%,u,-2%
C[N+](C)(C)CCCCCC[N+](C)(C)C,5%,x,-13%,x
Cc1cc(C(=O)N(C)Cc2c(F)cccc2Cl)c2ccccc2n1,-21%,-6%,-2%,-1%
COc1ccc(OC)c(C2C(C(=O)O)c3ccccc3C(=O)N2C)c1 (stereo not drawn),0%,u,9%,-4%
COC(=O)c1ccc(NC(=O)CCN2C(=O)NC(C)(C)C2=O)cc1,57%,-3%,49%,4%
COc1cc(OC)c(NC(=O)c2nn(C)c3c2COc2ccccc2-3)cc1Cl,x,0.71µM*,x,x
Cc1ccc2c(CN3C(=O)NC4(CCCCC4)C3=O)cc(=O)oc2c1C,0%,-6%,0.13µM*,1%
CCOP(=O)(Cc1ccccc1)OCC,-4%,-2%,64%,-6%
CCOC(=O)N1CCN(C(=O)c2oc3ccc(S(=O)(=O)N(CC)CC)cc3c2C)CC1,5.2µM*,-7%,-10%,1%
CCOC(=O)c1sc2c(c1C)c(=O)n(Cc1ccccc1)c(=O)n2CCN(C)C,u,1%,2.1µM*,2%
Cc1ccc(C)c(OCCCNCc2ccccc2)c1,8%,-24%,0%,-2%
